# Reference: PMC8384837, “Expanding the binding specificity for RNA recognition by a PUF domain”
# What was measured:
# Test in all cases: yeast three-hybrid, YBZ-1, SC-Leu-His + 0.5 mM 3-AT, 4 days
# Conditions in all cases: tags: N-Gal4 AD-HA kept; label: inside an RPR1-promoter hybrid RNA with tandem MS2 sites; ssRNA
# PUM1 PUF domain R6-VWY = target: T1, PUM1 PUF domain R6-VWY (Homo sapiens, UniProt Q14671 828-1176, N1043V;Y1044W;Q1047Y)
# T1 sequence: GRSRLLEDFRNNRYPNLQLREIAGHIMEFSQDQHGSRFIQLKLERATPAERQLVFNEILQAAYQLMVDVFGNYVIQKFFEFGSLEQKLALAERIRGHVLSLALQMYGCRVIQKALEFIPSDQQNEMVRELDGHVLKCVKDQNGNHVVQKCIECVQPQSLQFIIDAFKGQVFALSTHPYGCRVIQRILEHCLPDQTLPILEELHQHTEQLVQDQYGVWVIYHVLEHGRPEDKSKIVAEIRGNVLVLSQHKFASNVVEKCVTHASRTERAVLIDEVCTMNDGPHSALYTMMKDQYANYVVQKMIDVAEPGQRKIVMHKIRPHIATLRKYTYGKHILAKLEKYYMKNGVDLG
# Outline: (§1)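 The interaction score is the logarithmic change in variant frequency from input to selection. It uses log2, with a pseudocount of 1 for absent variants, and frequencies came from PCR-amplified, Illumina-sequenced repeat regions. The libraries were Pumilio-1 PUF domains randomized at the three base-contacting residues per repeat, co-expressed with matching RNA elements in strain YBZ-1 (LexA–MS2 coat fusion, HIS3 reporter). Plating lasted four days on SC-Leu (input) or SC-Leu-His + 0.5 mM 3-AT (selection).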
# PUM1 PUF domain R5-KHW = PUM1 PUF domain R5-KHW (Homo sapiens, UniProt Q14671 828-1176, C1007K;R1008H;Q1011W)
# Outline: as §1
# PUM1 PUF domain R5-LYC = PUM1 PUF domain R5-LYC (Homo sapiens, UniProt Q14671 828-1176, C1007L;R1008Y;Q1011C)
# Outline: as §1
# PUM1 PUF domain R5-GVE = PUM1 PUF domain R5-GVE (Homo sapiens, UniProt Q14671 828-1176, C1007G;R1008V;Q1011E)
# Outline: as §1
# PUM1 PUF domain R4-VPA = PUM1 PUF domain R4-VPA (Homo sapiens, UniProt Q14671 828-1176, N971V;H972P;Q975A)
# Outline: as §1
# PUM1 PUF domain R4-DHL = PUM1 PUF domain R4-DHL (Homo sapiens, UniProt Q14671 828-1176, N971D;Q975L)
# Outline: as §1
# PUM1 PUF domain R4-NNH = PUM1 PUF domain R4-NNH (Homo sapiens, UniProt Q14671 828-1176, H972N;Q975H)
# Outline: as §1
# PUM1 PUF domain R4-PYL = PUM1 PUF domain R4-PYL (Homo sapiens, UniProt Q14671 828-1176, N971P;H972Y;Q975L)
# Outline: as §1
# PUM1 PUF domain R4-CMS = PUM1 PUF domain R4-CMS (Homo sapiens, UniProt Q14671 828-1176, N971C;H972M;Q975S)
# Outline: as §1
# PUM1 PUF domain R1-KCV = PUM1 PUF domain R1-KCV (Homo sapiens, UniProt Q14671 828-1176, S863K;R864C;Q867V)
# Outline: as §1
sequence,measurement,setting,value
GGCUAGAACUAGUGGAUCCCCCGGCGCCCGGCGGCUCGAGCCCGGGUAAGUGAAAAUAGUCUGCAUGCCGCCGGGCGCCAUGCCUGCAGGUCGACUCUAGAAAACAUG,binding signal,PUM1 PUF domain R6-VWY,3.66 log2 enrichment (interaction score)
GGCUAGAACUAGUGGAUCCCCCGGCGCCCGGCGGCUCGAGCCCGGGUAAGUGUUAAUAGUCUGCAUGCCGCCGGGCGCCAUGCCUGCAGGUCGACUCUAGAAAACAUG,binding signal,PUM1 PUF domain R5-KHW,3.92 log2 enrichment (interaction score)
same,binding signal,PUM1 PUF domain R5-LYC,2.27 log2 enrichment (interaction score)
GGCUAGAACUAGUGGAUCCCCCGGCGCCCGGCGGCUCGAGCCCGGGUAAGUGUCAAUAGUCUGCAUGCCGCCGGGCGCCAUGCCUGCAGGUCGACUCUAGAAAACAUG,binding signal,PUM1 PUF domain R5-KHW,2.97 log2 enrichment (interaction score)
GGCUAGAACUAGUGGAUCCCCCGGCGCCCGGCGGCUCGAGCCCGGGUAAGUGUGAAUAGUCUGCAUGCCGCCGGGCGCCAUGCCUGCAGGUCGACUCUAGAAAACAUG,binding signal,PUM1 PUF domain R5-GVE,3.01 log2 enrichment (interaction score)
GGCUAGAACUAGUGGAUCCCCCGGCGCCCGGCGGCUCGAGCCCGGGUAAGUGUAAAUAGUCUGCAUGCCGCCGGGCGCCAUGCCUGCAGGUCGACUCUAGAAAACAUG,binding signal,PUM1 PUF domain R4-VPA,1.54 log2 enrichment (interaction score)
same,binding signal,PUM1 PUF domain R4-DHL,2.49 log2 enrichment (interaction score)
same,binding signal,PUM1 PUF domain R5-LYC,3.33 log2 enrichment (interaction score)
GGCUAGAACUAGUGGAUCCCCCGGCGCCCGGCGGCUCGAGCCCGGGUAAGUGUAUAUAGUCUGCAUGCCGCCGGGCGCCAUGCCUGCAGGUCGACUCUAGAAAACAUG,binding signal,PUM1 PUF domain R4-VPA,3.26 log2 enrichment (interaction score)
same,binding signal,PUM1 PUF domain R4-DHL,3.13 log2 enrichment (interaction score)
same,binding signal,PUM1 PUF domain R4-NNH,2.5 log2 enrichment (interaction score)
same,binding signal,PUM1 PUF domain R4-PYL,3.32 log2 enrichment (interaction score)
same,binding signal,PUM1 PUF domain R4-CMS,3.01 log2 enrichment (interaction score)
GGCUAGAACUAGUGGAUCCCCCGGCGCCCGGCGGCUCGAGCCCGGGUAAGUGUACAUAGUCUGCAUGCCGCCGGGCGCCAUGCCUGCAGGUCGACUCUAGAAAACAUG,binding signal,PUM1 PUF domain R4-VPA,1.62 log2 enrichment (interaction score)
same,binding signal,PUM1 PUF domain R4-CMS,2.83 log2 enrichment (interaction score)
GGCUAGAACUAGUGGAUCCCCCGGCGCCCGGCGGCUCGAGCCCGGGUAAGUGUAAAUUGUCUGCAUGCCGCCGGGCGCCAUGCCUGCAGGUCGACUCUAGAAAACAUG,binding signal,PUM1 PUF domain R1-KCV,3.99 log2 enrichment (interaction score)
